The list is not random: actives were taken first. Their share in the collection is about 1.2%.
NOD2 RIPK2 PPI = NOD2-RIPK2 protein interaction inhibition; CHO BLA complementation NOD2-RIPK2, CCF4 ratio; inhibition, % at 4.98 µM; O43353; hit rate 0.38% among 360,000; AID 624267; in the data active = inhibition above about 21%
ABHD5 PLIN5 PPI = inhibitors of human ABHD5-perilipin-5 interaction; Q00G26+Q8WTS1; Split G. princeps luciferase complementation, luminescence, 4 h; inhibition, % at 4 µM; hit rate 0.78% among 360,000; AID 602281;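 active = inhibition above the mean inhibition across every tested compound plus 3 SD, cut at about 22% in these data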
TLR9-MyD88 block = blocks human TLR9 binding to MyD88. hit rate 0.21% among 340,000. AID 504734. inhibition, % at 4.98 µM. Q9NR96+Q99836. CHO BLA complementation TLR9-MyD88, CCF4 FRET ratio;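 active = inhibition above the mean over all tested compounds plus 3 SD, cut at about 21% in these data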
Target sequence (Q99836 whole entry, looked up): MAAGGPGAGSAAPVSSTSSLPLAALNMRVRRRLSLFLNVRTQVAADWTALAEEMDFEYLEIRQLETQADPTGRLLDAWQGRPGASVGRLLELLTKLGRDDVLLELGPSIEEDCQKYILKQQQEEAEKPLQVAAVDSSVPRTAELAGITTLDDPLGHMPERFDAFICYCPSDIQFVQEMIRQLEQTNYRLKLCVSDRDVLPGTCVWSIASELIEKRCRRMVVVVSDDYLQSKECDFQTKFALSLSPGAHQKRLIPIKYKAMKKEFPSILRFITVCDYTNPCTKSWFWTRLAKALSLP
Target sequence (Q9NR96 whole entry, looked up): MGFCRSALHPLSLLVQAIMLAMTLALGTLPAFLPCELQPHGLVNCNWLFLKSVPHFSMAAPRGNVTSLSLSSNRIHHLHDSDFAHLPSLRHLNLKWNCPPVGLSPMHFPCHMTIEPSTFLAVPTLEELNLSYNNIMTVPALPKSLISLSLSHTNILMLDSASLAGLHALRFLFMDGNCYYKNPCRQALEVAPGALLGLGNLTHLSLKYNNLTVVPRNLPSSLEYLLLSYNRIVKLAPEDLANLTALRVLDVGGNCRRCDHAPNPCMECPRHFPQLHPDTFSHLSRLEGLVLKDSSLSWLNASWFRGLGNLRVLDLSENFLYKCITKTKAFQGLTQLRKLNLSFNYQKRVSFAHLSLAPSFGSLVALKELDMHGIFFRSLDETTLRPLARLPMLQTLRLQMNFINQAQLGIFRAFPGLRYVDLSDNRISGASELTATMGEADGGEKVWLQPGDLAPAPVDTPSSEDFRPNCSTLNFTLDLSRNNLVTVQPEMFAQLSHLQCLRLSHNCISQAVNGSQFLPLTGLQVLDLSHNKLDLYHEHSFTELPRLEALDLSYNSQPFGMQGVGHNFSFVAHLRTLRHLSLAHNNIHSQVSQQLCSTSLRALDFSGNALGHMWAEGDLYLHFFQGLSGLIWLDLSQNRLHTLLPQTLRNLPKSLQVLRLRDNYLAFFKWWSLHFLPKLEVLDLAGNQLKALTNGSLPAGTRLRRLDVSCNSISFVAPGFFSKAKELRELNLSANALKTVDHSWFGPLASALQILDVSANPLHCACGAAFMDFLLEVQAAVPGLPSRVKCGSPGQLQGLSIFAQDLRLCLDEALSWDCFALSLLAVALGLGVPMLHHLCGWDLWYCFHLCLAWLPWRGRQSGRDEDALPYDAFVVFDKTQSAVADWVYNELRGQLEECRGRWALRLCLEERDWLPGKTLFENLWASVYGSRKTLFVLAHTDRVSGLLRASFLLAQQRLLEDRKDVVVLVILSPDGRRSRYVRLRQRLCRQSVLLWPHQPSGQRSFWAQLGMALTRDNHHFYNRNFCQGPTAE
TLR4 MyD88 comp = inhibitors of human TLR4-MyD88 binding; AID 861; inhibition, % at 8.4 µM; HeLa CL3-4 TLR4/MyD88 BLA complementation, FRET ratio; hit rate 0.18% among 200,000; in the data active = inhibition above about 25%
TLR9-MyD88 cf = confirmation of human TLR9-MyD88 binding inhibitors; hit rate 51% among 680; inhibition, % at 4.98 µM; shares compounds with TLR9-MyD88 block; CHO TLR9/MyD88 BLA complementation, CCF4 FRET ratio;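 active = mean inhibition across three repeats above about 21% taken from the earlier screen, limit read from the data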;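 note: blue over green emission ratio reports constitutive TLR9 MyD88 association via BLA complementation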
BLA counter-1 = non-selective beta-lactamase inhibitors in TLR9-MyD88 counter-screen; inhibition, % at 4.98 µM; CHO-BLA cells, CCF4 FRET ratio, BLA reporter; AID 540251; shares compounds with TLR9-MyD88 block; hit rate 7% among 680;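 active = mean inhibition above a 50% cutoff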;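 note: counterscreen of TLR9-MyD88 hits on CMV-driven BLA in CHO-K1 cells; higher means less blue over green ratio so more BLA blockade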
TLR9 CHO tox = CHO cell toxicity counter-screen for TLR9-MyD88 inhibitors; shares compounds with TLR9-MyD88 block; TLR9-MyD88 CHO cells cytotoxicity, luminescence; inhibition, % at 4.98 µM; hit rate 39% among 680; in the data active = inhibition above about 11%
ABHD5-PLIN5 conf = ABHD5-PLIN5 interaction inhibition, confirmed; shares compounds with ABHD5 PLIN5 PPI; biochemical ABHD5-PLIN5 interaction, luminescence; hit rate 67% among 2,200; inhibition, % at 4 µM; in the data active = inhibition above about 23%
HNF4 split-luc = counter-screen for ABHD5-PLIN5 inhibitors: HNF4 split-luciferase; shares compounds with ABHD5 PLIN5 PPI; HNF4 dimerization, luminescence, biochemical; inhibition, % at 4 µM; hit rate 77% among 2,200; AID 651674;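 active = mean inhibition across replicate wells exceeding the computed hit threshold, cut at about 13% in these data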;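 note: light from luciferase halves that rejoin when HNF4 fusion proteins dimerize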
NOD2 RIPK2 conf = NOD2-RIPK2 interaction inhibition confirmed. shares compounds with NOD2 RIPK2 PPI. CHO cells, NOD2-RIPK2 BLA complementation, CCF4 FRET. inhibition, % at 4.98 µM. hit rate 70% among 1,200;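 active = mean inhibition across replicates above a set limit taken from the earlier primary screen, cut at about 21% in these data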
BLA counter-2 = NOD2-RIPK2 counterscreen BLA reporter activity. shares compounds with NOD2 RIPK2 PPI. CHO BLA reporter, CCF4 FRET ratio. inhibition, % at 4.98 µM. hit rate 57% among 1,200. AID 624371;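 active = mean inhibition above the low-control mean inhibition plus three low-control SD, cut at about 11% in these data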
A number is an active result; . = inactive; / = not tested or not shown.

SMILES	NOD2 RIPK2 PPI	ABHD5 PLIN5 PPI	TLR9-MyD88 block	TLR4 MyD88 comp	ABHD5-PLIN5 conf	HNF4 split-luc	others
Cc1ccc(N2C(=O)NC(=O)/C(=C\C=C\c3ccco3)C2=O)cc1	.	25	.	/	95	73
CCCC[C@@H](C)C[C@@H](C)C(=O)N(C)[C@@H](CC(C)C)C(=O)N[C@H](C(=O)N(C)[C@H](C(=O)N1C[C@@H](O)C[C@H]1C(=O)N1C(=O)C=C[C@@H]1C)C(C)C)C(C)OC(C)=O (stereo partly drawn)	.	43	.	/	/	/
Cc1ccc(N2C(=O)NC(=O)/C(=C\C=C\c3ccco3)C2=O)cc1C	.	.	.	.	/	/
O=C1NC(=O)C(=Cc2ccc(OCCOc3ccc([N+](=O)[O-])cc3)cc2)C(=O)N1	.	.	.	.	/	/
O=[N+]([O-])c1cccc(NP(=O)(N2CC2)N2CC2)c1	.	.	.	/	/	/
COc1ccc(N2C(=O)CC(=O)NC2=O)cc1	.	22	.	.	/	/
O=C1NC(=O)C(=Cc2ccc(-c3ccc(F)cc3O)o2)C(=O)N1	.	25	.	/	73	86
CCOC(=O)Cn1cc(C=C2C(=O)N(C)C(=O)N(C)C2=O)c2ccccc21	.	29	.	/	.	.
O=C1NC(=O)N(Cc2ccco2)C(=O)/C1=C/C=C/c1ccco1	.	46	.	/	98	80
O=C1NC(=O)N(Cc2ccccc2)C(=O)/C1=C\C=C\c1ccco1	.	28	.	.	97	64
COc1cccc(OP(=O)(Nc2ccccc2)Oc2cccc(OC)c2)c1	.	.	.	/	/	/
CCCCCCCSc1cc(OC)c(CCN(C)C)cc1OC	.	28	.	.	.	.
O=C1NC(=O)C(=Cc2c(Cl)cccc2Cl)C(=O)N1	.	.	.	/	/	/
C=CCN1C[C@@H](C)N(C(c2ccc(C(=O)N(CC)CC)cc2)c2cccc(OC)c2)C[C@@H]1C (stereo partly drawn)	.	.	.	/	/	/
COC(=O)C1CN(C#N)N(c2ccc(Cl)cc2)C12c1ccccc1-c1ccccc12 (stereo not drawn)	58	74	.	.	/	/
CC1=NN=C(c2ccc(N)cc2)c2cc3c(cc2C1)OCO3	.	.	.	/	/	/
COc1ccccc1-n1c(O)c(/C=C2\C=Nc3ccccc32)c(=O)[nH]c1=O	.	29	.	/	24	28
CCN1/C(=C/C=C/C2=[N+](CC)c3ccccc3C2(C)C)C(C)(C)c2ccccc21	.	52	.	/	28	37
Oc1c(Br)c(Br)c(Br)c(Br)c1Br	.	.	.	/	/	/
Cc1ccc(C[n+]2c(-c3ccc(C)cc3)cc(-c3ccc(C)cc3)cc2-c2ccc(C)cc2)cc1	.	38	.	/	/	/
CCCNC(=O)N1[C@H]2CC[C@@H]1C(C(=O)OC)=C(c1cc3ccccc3s1)C2	.	.	.	/	/	/
Cc1cccc(OP(N)(=O)Oc2cccc(C)c2C)c1C	.	.	.	/	/	/
Cc1cc(=O)n(-c2ccccc2)n1-c1ccccc1	.	.	.	.	/	/
COc1ccc(NC(=O)C2C3CCC(O3)C2C(=O)O)c(OC)c1 (stereo not drawn)	.	.	.	/	/	/
Nc1c(C(=O)NCC2CCCO2)c2nc3ccccc3nc2n1Cc1ccco1 (stereo not drawn)	.	26	.	/	53	45
SMILES	NOD2 RIPK2 PPI	ABHD5 PLIN5 PPI	TLR9-MyD88 block	TLR4 MyD88 comp	ABHD5-PLIN5 conf	HNF4 split-luc	others
CN(C)c1ccc(/C=C/[N+](=O)[O-])cc1	28	71	24	.	85	82	TLR9-MyD88 cf=.;BLA counter-1=.;TLR9 CHO tox=.
COc1ccc(-n2c(/C=C/c3ccc(O)c(O)c3)nc3ccccc3c2=O)cc1	.	.	24	/	/	/	TLR9-MyD88 cf=.;BLA counter-1=.;TLR9 CHO tox=.
Clc1ccc(C(c2ccc(Cl)cc2)n2cc[n+](CC(OCc3ccc(Cl)cc3Cl)c3ccc(Cl)cc3Cl)c2)cc1 (stereo not drawn)	.	.	28	/	/	/
Nc1c(C(=O)NCc2ccco2)c2nc3ccccc3nc2n1CCN1CCCCC1	.	24	.	.	.	.
C=CCn1c(O)c(C=Nc2ccc(OC)cc2C)c(=O)[nH]c1=O	.	.	.	.	/	/
CN1C(=O)C(=Cc2ccccc2OCc2ccc(Cl)cc2)C(=O)N(C)C1=O	.	.	.	.	/	/
CN1C(=O)N(C)C(=O)C(NS(=O)(=O)c2ccc(N)cc2)(c2ccccc2)C1=O	.	.	.	/	/	/
N#CCCn1cc(C(=O)Nc2ccccc2Br)c(-c2ccc([N+](=O)[O-])cc2)n1	.	.	.	.	/	/
CN1C(=O)/C(=C/C=C/c2ccco2)C(=O)NC1=S	.	26	.	/	74	49
CCOc1ccc(-n2c(O)c(/C=C3\C=Nc4ccccc43)c(=O)[nH]c2=O)cc1	.	29	.	/	.	38
C=C1C(=O)O[C@@H]2C[C@@H](C)[C@@H]3C4OC4C(=O)[C@@]3(C)[C@@H](O)[C@H]12 (stereo partly drawn)	55	48	24	/	/	/	TLR9-MyD88 cf=26;BLA counter-1=.;TLR9 CHO tox=100;NOD2 RIPK2 conf=52;BLA counter-2=23
CCOC(=O)C1(c2ccccc2)CCN(CCC(C#N)(c2ccccc2)c2ccccc2)CC1	.	.	.	/	/	/
CC(=O)OC1(c2ccccc2)CCN(C2CCCCC2)CC1C (stereo not drawn)	.	.	.	.	/	/
C=C1C(=O)OC2C1CCC(C)C1(O)C=CC(=O)C21C (stereo not drawn)	.	.	.	/	/	/
CCN1C(=O)NC(=O)/C(=C\c2cn(CC(=O)N3CCCCC3C)c3ccccc23)C1=O (stereo not drawn)	.	.	.	/	/	/
CC1(C)C(C(=O)N2CCN(c3ccc(Cl)cc3)CC2)C1(C)C	.	.	.	/	/	/
CN1/C(=C\C=C\C2=[N+](C)c3ccc4ccccc4c3C2(C)C)C(C)(C)c2ccccc21	/	/	/	.	/	/
O=c1c2ccccc2[se]n1-c1ccccc1	.	81	27	.	88	110	TLR9-MyD88 cf=.;BLA counter-1=.;TLR9 CHO tox=26
[Cl][Pt+2][Cl].[NH-]C1CCCCC1[NH-] (stereo not drawn)	.	36	.	/	60	55
CN1C(=O)C(=Cc2ccccc2Oc2ccc(Cl)cc2)C(=O)N(C)C1=O	.	32	.	.	55	52
Clc1ccc(COC(Cn2ccnc2)c2ccc(Cl)cc2Cl)cc1 (stereo not drawn)	.	.	.	.	/	/
COC1=CC(=O)O[C@@H](/C=C/c2ccccc2)C1	.	.	.	/	/	/
COc1cc(OC)c(OC)cc1CN1CCN(C(=O)Cc2ccccc2)CC1	.	.	.	/	/	/
CCCn1cc(C(=O)O)cn1	.	.	.	.	/	/
